High-throughput results: PubChem BioAssay, National Center for Advancing Translational Sciences (NCATS)
DT40 TDP1 no CPT: qHTS for Inhibitors of human tyrosyl-DNA phosphodiesterase 1 (TDP1): qHTS in cells in absence of CPT; DT40 Tdp1-/- hTDP1 cells, no CPT, ATP luminescence, 48 h; Potency, µM (doses to about 46.2 µM), usual class: inhibitors; 420,000 tested, 15% active; AID 686978, 2013; further: nearly all actives have a fitted effect of over 55% in size
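A cellular qHTS used chicken DT40 cells lacking endogenous Tdp1 but carrying stably transfected human TDP1. Compounds were applied without camptothecin, and cell growth kinetics were judged by ATP-dependent luminescence after ≥48 hr.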
TDP1 cell CPT: growth inhibition of DT40 Tdp1-/-;hTDP1 cells with camptothecin (screen for TDP1 inhibitors). AID 686979. Potency, µM (top dose mostly 46.2 µM), actives largely listed as inhibitors. chicken DT40 Tdp1-/-;hTDP1 cells + 20 nM CPT, ATP luminescence, 48 h. 420,000 tested, 12% active; further: nearly all actives have a fitted effect of over 55% in size
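Chicken DT40 Tdp1-/- cells stably complemented with human TDP1 were seeded at 400 cells/well in medium containing 20 nM camptothecin, exposed to pin-transferred compounds, and grown at 37 °C for at least 48 hr. Viability was read as ATP luminescence.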
RORg inh: ROR gamma (mouse) transcription inhibition. AID 2551. Drosophila S2 Gal4-RORgamma UAS-luciferase reporter, 20 h. 310,000 tested, 5.4% active. Potency, µM (series often up to 53.6 µM), hits mostly inhibitors; further: nearly all actives have a fitted effect of over 60% in size
Target sequence (P51450 whole entry, looked up, the tested form may be a part): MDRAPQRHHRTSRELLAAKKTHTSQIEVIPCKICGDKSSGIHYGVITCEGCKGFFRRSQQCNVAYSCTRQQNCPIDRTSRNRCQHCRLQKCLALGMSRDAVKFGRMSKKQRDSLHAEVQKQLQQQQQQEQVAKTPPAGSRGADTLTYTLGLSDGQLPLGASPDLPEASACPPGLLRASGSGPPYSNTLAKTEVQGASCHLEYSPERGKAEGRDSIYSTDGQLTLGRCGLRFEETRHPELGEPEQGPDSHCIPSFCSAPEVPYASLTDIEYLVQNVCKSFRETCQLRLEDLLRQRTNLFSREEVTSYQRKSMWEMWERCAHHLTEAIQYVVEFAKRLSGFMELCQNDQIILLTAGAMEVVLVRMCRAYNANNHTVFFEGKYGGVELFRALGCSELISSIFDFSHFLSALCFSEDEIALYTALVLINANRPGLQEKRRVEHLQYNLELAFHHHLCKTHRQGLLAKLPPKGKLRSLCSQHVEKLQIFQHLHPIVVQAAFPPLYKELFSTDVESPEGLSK
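Stably transfected Drosophila Schneider cells are the test system, with ROR gamma fused to Gal4 and luciferase under UAS control; luminescence is read after 20 hr of 700 uM copper sulfate induction at ambient temperature.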
ALOX12 inh: inhibitors of human 12S-lipoxygenase ALOX12; P18054; purified 12hLO, xylenol orange hydroperoxide absorbance; Potency, µM (top dose mostly 108 µM), most hits filed as inhibitors; 580,000 tested, 1.1% active; AID 1671190
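Hydroperoxide product was detected by ferrous iron/xylenol orange as the 573 to 405 nm absorbance ratio. Arachidonic acid at 40 uM (final) was turned over for 30 min at room temperature by 150 nM human 12hLO, pH 7.0 Hepes buffer, after 15 min compound preincubation.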
ELG1 DNA repair: ELG1-dependent DNA repair inhibition; 330,000 tested, 2.3% active; Potency, µM (doses to about 46.1 µM), usual class: inhibitors; HEK293T ELG1-luciferase reporter, luminescence, 16 h; DNA damage induced by 5-fluorouridine; further: nearly all actives have a fitted effect of over 55% in size
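Luminescence from the luciferase reporter, measured 30 min after ONE-Glo reagent at room temperature, was the read-out. Beforehand, 2,000 cells per well were exposed for 16 hr at 37 °C to 5-fluorouridine together with compound or vehicle.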
Gal4-VP16 FLuc: inhibits Gal4-VP16 luciferase reporter, ROR gamma counter-screen. Drosophila S2 Gal4-VP16 UAS-luciferase, luminescence, 20 h. Potency, µM (highest dose often 53.6 µM), most hits filed as inhibitors. 310,000 tested, 3.5% active. AID 2546;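 further: Gal4-VP16 expression switched on by copper sulfate through the metallothionein promoter; nearly all actives have a fitted effect of over 50% in size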
Numbers stand for hits; - = inactive; ? = inconclusive; . = no result shown; ! = a repeat was not active. Hits are enriched below; roughly 15% of the tested compounds scored in any of these assays. The call rests on the fitted dose curve; in most records, active means well fitted curve in the direction sought with a large enough effect; inconclusive means small, poorly fitted or top-dose-only effect, or another doubt; inactive means no such curve, though single readings can be large; an effect the other way counts as inactive or inconclusive.

SMILES	DT40 TDP1 no CPT	TDP1 cell CPT	RORg inh	ALOX12 inh	ELG1 DNA repair	Gal4-VP16 FLuc
Cc1cccc(CNC(=O)Cn2nc(C)c3nn(-c4ccc(Cl)cc4)c(C)c3c2=O)c1	18µM	21µM	.	?	.	.
Cc1ccc(NC(=O)CCC(=O)N/N=C/c2ccc([N+](=O)[O-])o2)cc1C	?	?	-	-	?	-
O=C(CCc1ncc(-c2ccccc2)o1)NC(C1CC1)C1CC1	.	.	.	-	.	.
O=C(Cn1c(=S)[nH]c2ccccc21)c1ccccc1	-	?	10µM	-	-	?
Cc1ccc(S(=O)(=O)N2CCCC(C(=O)N3CCCc4ccccc43)C2)cc1 (configuration not stated)	21µM	21µM	-	?	-	-
CN(C(=O)c1oc(=O)c2ccccc2c1-c1ccccc1)c1cccc(Cl)c1	23.1µM	18.4µM	.	-	.	.
Cc1ccc(C)c(NC(=S)NCCc2ccc(S(N)(=O)=O)cc2)c1	-	-	.	?	.	.
COCCn1cc(C(=O)NCCc2ccc(S(N)(=O)=O)cc2)ccc1=O	.	.	.	-	.	.
CCN1C=CC2=C(C#N)C(N)C(C#N)(C#N)C(c3ccccc3C(F)(F)F)C2C1 (configuration not stated)	23µM	?	?	-	-	-
CC(=O)c1c(N2CCCCC2)nc(=S)n(-c2ccccc2)c1C	5.8µM	12µM	?	-	-	-
O=C(CN1CCN(c2ccccn2)CC1)Nc1cccc(S(=O)(=O)N2CCCC2)c1	16µM	?	-	-	-	-
CC(=O)c1cccc(NC(=S)NC(=O)c2cccc(C)c2)c1	-	-	7.9µM	32µM	?	?
Clc1cccc(CNCCOc2ccccn2)c1	.	.	.	-	.	.
Cc1ccc(CNc2cnn(C34CC5CC(CC(C5)C3)C4)c(=O)c2Cl)cc1	?	?	-	-	-	-
C/C(CC(=O)Nc1ccc(OCc2ccccc2)cc1)=N\NC(=O)C(=O)Nc1ccc(C)c(Cl)c1	18µM	?	-	-	?	?
CCOc1ccc(NC(=S)NCc2ccco2)cc1	-	-	14µM	?	-	?
COCc1nnc(NC(=O)c2ccc(S(=O)(=O)N3CCCC3)cc2)o1	-	-	4.5µM	-	-	11µM
CCOc1ccccc1NS(=O)(=O)c1csc(C(N)=O)c1	-	-	-	-	-	-
O=C(Nc1ccc(Oc2ccccc2)cc1)O[C@@H]1CO[C@H]2[C@@H]1OC[C@@H]2NC(=O)c1ccccn1	.	.	.	-	.	.
CC(C)NC(=O)c1onc(CSc2ccc(F)c(F)c2)c1C(=O)O	-	-	-	32µM	-	-
CCOC(=O)C1=C(C)OC(N)=C(C#N)C1c1c(C)nn(-c2ccccc2)c1Cl (configuration not stated)	?	-	?	-	-	?
Cc1cccc2nc(-c3cccc(NS(=O)(=O)c4ccccc4)c3)cn12	23µM	?	.	-	.	.
COc1cccc(C(=O)Nc2ccc(NC(=O)c3ccc(C(C)(C)C)cc3)cc2)c1	10µM	16µM	.	-	.	.
CCOc1ccc2nc(Nc3nc(C)c(CCC(C)C)c(=O)[nH]3)nc(C)c2c1	.	.	.	-	.	.
O=C(C1CCCN(S(=O)(=O)c2cccc3cccnc23)C1)N1CCN(c2ccc(F)cc2)CC1 (configuration not stated)	?	23µM	-	-	?	-
SMILES	DT40 TDP1 no CPT	TDP1 cell CPT	RORg inh	ALOX12 inh	ELG1 DNA repair	Gal4-VP16 FLuc
CCN(CC)S(=O)(=O)c1ccc(N2CCN(c3cccc(OC)c3)CC2)c([N+](=O)[O-])c1	8.2µM	13µM	-	-	?	-
CCOC(=O)CN(C(=O)CSc1nnc2c(n1)[nH]c1c(C)cc(C)cc12)c1ccccc1	.	.	-	-	16µM	-
COc1cc(Cl)c(C)cc1NC(=O)CNC(=O)Cn1cnc2ccccc2c1=O	-	-	-	-	-	-
O=C(NCCc1ccccc1)N1CCC(c2noc(-c3cccnc3)n2)C1 (configuration not stated)	.	.	.	-	.	.
O=C(O)COCC(=O)N1CCCN(c2ccc(C(F)(F)F)cn2)CC1	-	-	-	-	-	-
CCOC(=O)N1CCN(c2cc(N3CCN(CC)CC3)c(F)cc2[N+](=O)[O-])CC1C (configuration not stated)	?	21µM	?	-	-	-
O=C(NNC(=S)NC(=O)c1ccc(Br)cc1)c1ccc([N+](=O)[O-])cc1	23.1µM	?	11.2µM	44.7µM	-	?
CS(=O)(=O)NCCNc1ccc(C(F)(F)F)cc1[N+](=O)[O-]	-	-	-	-	-	-
CC(C)(C)C(Cn1ccnc1)NC(=O)c1cc(COc2ccc3c(c2)CCCC3)on1 (configuration not stated)	.	.	.	-	.	.
S=C(NCc1ccco1)Nc1ccc(N2CCOCC2)cc1	-	-	-	-	?	-
CN(CCOc1ccccc1)C(=O)c1ccc(OC2CCN(C(=O)C3CC3)CC2)cc1	18.4µM	?	-	-	?	-
Cn1c(=O)c2c(ncn2Cc2cc(-c3ccccc3)no2)n(C)c1=O	26µM	?	?	-	18µM	-
CN(c1ccccc1)S(=O)(=O)c1cccc(NC(=O)C2=NNC(=O)CC2)c1	?	?	.	-	16.4µM	.
CCOc1ccc(-n2ccnc2SCC(=O)Nc2nnc(CC)s2)cc1	?	?	10µM	-	-	-
CCNC(=O)N1CCC(c2noc(-c3ccncc3)n2)C1 (configuration not stated)	.	.	.	-	.	.
C/C(CCc1oc2ccc(C)cc2c1-c1ccc(C)o1)=N\O	.	.	.	40µM!	.	.
Cc1cccc(-n2c(Cc3ccccc3)nnc2SCc2nc(-c3cccs3)no2)c1	?	?	.	-	.	.
Cc1ccccc1CCNC(=O)c1ccc2c(c1)c(C)c(C)n2C	?	?	.	-	.	.
COc1ccc(-c2cc(=O)[nH]c(N3CCN(Cc4ccccc4)CC3)n2)cc1	?	?	-	-	-	-
CC(C)=CC(=O)Nc1ccccc1SCc1ccsc1	.	.	.	-	.	.
Cc1ccccc1NC(=O)CSc1nc2c(cc1C#N)CCCC2	.	.	.	-	.	.
Clc1ccc2[nH]c3c(N4CCC5(CC4)OCCO5)ncnc3c2c1	18µM	23µM	?	.	?	?
Cc1cccc(NC(=S)NCCc2ccccc2)c1C	?	26µM	3.5µM	?	-	5µM
Cc1cccc(C)c1-n1nnnc1C(c1ccnc2ccccc12)N(C)Cc1ccccc1 (configuration not stated)	16.4µM	?	.	-	.	.
O=C(Nc1cc(=O)[nH]c2nc(-c3ccccc3)nn12)c1ccccc1Cl	12µM	-	-	-	-	-
Cc1ccc(C(=O)CSc2nnc(CNc3ccc(C)cc3C)n2Cc2ccco2)cc1	?	21µM	-	-	-	-
